Bioassay records from PubChem BioAssay.
Compounds with a hit are over-represented: about 2.3% of the library has one in this group of screens.
Nrf2 activator: activates Nrf2 signaling; AREc32 ARE-luciferase reporter (MCF7-derived line), luminescence, 24 h; Potency, µM (titrated, usually from 46.1 µM), inactives show top-dose activation, usual class: activators; 410,000 tested, 0.31% active; AID 624171; note: potency is the fitted concentration of half-maximal effect; % of control where 0% means no effect; nearly all actives have a fitted effect of over 65% in size
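Nrf2 activation is followed as ARE-luciferase induction in the AREc32 line after one day of compound treatment; luminescence is read with Steady-Glo.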
Nrf2 inh: blocks Nrf2 signaling. A549 ARE-Fluc reporter, luciferase luminescence, 18-24 h. Potency, µM (highest dose often 46 µM), for the others: at the top dose activity change, negative = inhibition, most hits filed as inhibitors. 360,000 tested, 2.1% active. AID 504444; note: potency is the fitted concentration of half-maximal effect; % is set by controls: 0 for no effect and ±100 for the full control effect; nearly all actives have a fitted effect of over 60% in size
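Nrf2 activity is the BugLite luminescence, read 15 min after reagent at room temperature, following CellTiter-Fluor cytotoxicity readout (30 min, 37C). Compound titrations were applied for 18-24 h to 5000 A549 ARE_Fluc cells/well in 5% FBS OPTI-MEM.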
IL2 activator: activators of IL-2; IL-2 activation reporter assay, cell-based qHTS; stimulated with anti-CD3/CD4/CD28 beads; in transgenic mouse T cells; activation, % (series mostly up to about 46 µM); 360,000 tested, 0.065% active; AID 652025; in the data active = activation above about 50%; inconclusive = mostly about 30% to 49%; note: 0% is about no effect
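Quantitative HTS in unstimulated transgenic mouse T cells, with memory T cells as non-tolerant control and PMA/ionomycin as tolerance-bypass control. Compound pretreatment lasted 60 minutes before 18 h bead stimulation; EGFP/DsRed fluorescence read.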
A549 viability: kills or reduces viability of A549 cells in Nrf2 counter-screen; A549 ARE-Fluc cells, CellTiter-Fluor viability, 18-24 h; Potency, µM (series often up to 46 µM), without a hit: at the highest dose activity change, negative = cytotoxicity, hits mostly inhibitors; 390,000 tested, 0.16% active; AID 504648; note: potency is the fitted concentration of half-maximal effect; % is set by controls: 0 for no effect and ±100 for the full control effect
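Cytotoxicity counterscreen: CellTiter-Fluor fluorescence was measured in A549 ARE_Fluc cells after 18-24 h of compound exposure in a concentration series. The subsequent BugLite luminescent read reports ARE-luciferase activity.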
Starred values were filed as active, the others as inactive; u = inconclusive; x = no result given. Unless noted, calls come from the whole dose curve; as a rule, active = well fitted curve in the direction sought with a large enough effect; inconclusive = small, poorly fitted or top-dose-only effect, or another doubt; inactive = no such curve, though single readings can be large; an effect the other way counts as inactive or inconclusive.

SMILES	Nrf2 activator	Nrf2 inh	IL2 activator	A549 viability
C[C@]12CC[C@H]3C(CCC4(O)CC(O)CC[C@]34C=O)C1=CC[C@H]2c1ccc(=O)oc1 (some centres not stated)	-3%	u	1	-25%
Cc1cc(NC(=O)CCl)no1	u	16µM*	-4	u
CC(=O)OC(C)(C)/C=C/C(=O)[C@](C)(O)C1[C@H](O)C[C@@]2(C)C3CC=C4C(C[C@H](O)C(=O)C4(C)C)[C@]3(C)C(=O)C[C@]12C (some centres not stated)	-3%	u	-1	0.65µM*
Cn1c(=O)oc2cc(S(=O)(=O)NCC3CCCO3)ccc21 (configuration not stated)	0%	-2%	-1	u
COC(=O)C1=C(c2ccccc2OCc2ccccc2)C[C@@H]2CC[C@H]1N2C(=O)NCc1ccc(C(C)(C)C)cc1	-1%	21µM*	-2	-12%
O=C(C1CCCN(S(=O)(=O)c2cccc3nsnc23)C1)N1CCC2(CC1)OCCO2 (configuration not stated)	0%	6%	-2	0%
CNC(=O)Nc1ccc(C(=O)N/N=C\C23CC[C@@H](O)CC2(O)CC[C@@H]2[C@@H]3CCC3(C)C(C4=CC(=O)OC4)CCC23O)cc1 (some centres not stated)	-1%	u	-1	-16%
CCOC(=O)C(O)(c1ccc(N(C)C(=O)COc2ccccc2)cc1)C(F)(F)F (configuration not stated)	0%	-8%	-4	-1%
COc1ccc(CCNc2nccn(-c3ccc(C)c(C)c3)c2=O)cc1OC	-1%	u	x	-19%
CCOc1cc2c(cc1OCC)-n1cccc1C(c1ccc(C(C)C)cc1)NC2 (configuration not stated)	9%	23µM*	-1	u
O=C(O)c1ccccc1NS(=O)(=O)c1cccc(N=Nc2c(O)[nH]c(=S)[nH]c2=O)c1	0%	-13%	1	u
COC(=O)C1=C(c2ccc(F)cc2OCc2ccccc2)C[C@@H]2CC[C@H]1N2C(=O)NC1Cc2ccccc2C1	-1%	16µM*	-3	-17%
CC(C)(O)/C=C/C(=O)C(C)(O)C1C(O)CC2(C)C3CC=C4C(C=C(O)C(=O)C4(C)C)C3(C)C(=O)CC12C (configuration not stated)	-2%	1.5µM*	-4	2.3µM*
Cc1ccc(Cl)cc1N1CCN(c2ncnc3c2nc2n3CCCC2)CC1	-1%	u	x	-6%
O=C1NC(=O)N(Cc2ccco2)C(=O)/C1=C/C=C/c1ccco1	u	-6%	-1	0%
COc1ccc(N2CCN(c3ncnc4c3nc3n4CCCCC3)CC2)cc1	2%	16µM*	x	-22%
Nc1nnc(Sc2ncccc2[N+](=O)[O-])s1	u	4%	0	-2%
CNC(=O)Oc1ccc(-c2cn3cc(C)ccc3n2)cc1	-3%	1.2µM*	0	u
COC[C@H]1OC(=O)c2coc3c2[C@@]1(C)C1=C(C3=O)[C@@H]2CCC(=O)[C@@]2(C)C[C@H]1OC(C)=O	u	3.7µM*	-8	16µM*
Cc1ccccc1-n1c(/C=C/c2c(C)[nH]c3ccccc23)nc2ccccc2c1=O	-2%	21µM*	x	u
O=C(O)c1sccc1Oc1ccc(F)cc1[N+](=O)[O-]	3%	23µM*	0	-17%
O=C(CCS(=O)(=O)c1ccccc1)Nc1nnc(-c2ccco2)o1	u	11%	-3	-4%
CCn1cc2nc(SCc3c(F)cccc3Cl)n(CCc3ccccc3)c(=O)c2n1	-1%	u	x	-24%
CC(O)C1C=CC=CC(=O)OC2CC3OC4C5OC5(C)C(O)CC4(COC(=O)C(O)C(C)CCO1)C2(C)C31CO1 (configuration not stated)	-2%	0.26µM*	-6	x
C[n+]1c2ccccc2nc2ccc(NCCO)cc21	0%	u	0	16µM*
CCOc1ccc2nc(N3CCC(C(=O)Nc4ccc(Br)cc4F)CC3)sc2c1	-1%	u	x	2%
CCN(CC)C(=O)c1ccc(NC(=O)CCn2nc(-c3ccc(Cl)cc3)c3ccccc3c2=O)cc1	-1%	26µM*	x	-15%
COc1cc([N+](=O)[O-])c2nc(C)ccc2c1[N+](=O)[O-]	18µM*	-7%	0	-8%
N[C@H](CO)Cc1ccccc1	-1%	-7%	0	-4%
